Out of some 220,000 compounds screened, about 970 (0.44%) were called active. The sample holds actives, similar compounds and a random draw of the others, so the mix is not that of the screen. Values without a mark were called inactive. Rule as the data show it: active = activation above about 27%; inactive = the rest.
Biological target: Neuropeptide Y receptor type 2 (Homo sapiens) (UniProt P49146)
Assay: NPY-Y2 potentiators or agonists, primary screen, cell-based (AID 1359);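 also: cells stimulated with NPY near EC25 plus isoproterenol at EC100; 0% = vehicle plus submaximal agonist and 100% = vehicle plus saturating agonist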
Details: cells expressing NPY-Y2, potentiator/agonist read-out; at 3.6 µM; hits give high values

Sequence of Neuropeptide Y receptor type 2 (Homo sapiens) (P49146 whole entry, looked up): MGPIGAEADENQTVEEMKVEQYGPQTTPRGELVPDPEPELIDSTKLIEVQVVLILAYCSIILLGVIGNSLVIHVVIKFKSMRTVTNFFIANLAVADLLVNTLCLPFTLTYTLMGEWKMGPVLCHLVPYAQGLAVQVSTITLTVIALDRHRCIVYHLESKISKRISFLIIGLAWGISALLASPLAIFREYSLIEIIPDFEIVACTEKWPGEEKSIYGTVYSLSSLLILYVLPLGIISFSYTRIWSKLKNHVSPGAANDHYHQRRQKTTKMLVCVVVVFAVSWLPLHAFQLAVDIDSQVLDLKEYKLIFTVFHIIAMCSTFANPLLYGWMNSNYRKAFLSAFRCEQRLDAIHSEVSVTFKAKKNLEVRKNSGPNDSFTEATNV

| SMILES | activation |
| --- | --- |
| CCNS(=O)(=O)c1ccc(NC(=O)Nc2cccc(C(F)(F)F)c2)cc1 | 24.5% |
| Cc1ccccc1CSc1nnc(-c2ccccc2)c(=O)[nH]1 | -5.69% |
| CCCCNC(=S)N/N=C1\CCCCc2ccccc21 | 2.42% |
| O=C(Nc1cccc(-c2nc3ccccc3[nH]2)c1)c1ccc(C(=O)Nc2cccc(-c3nc4ccccc4[nH]3)c2)cc1 | 0.29% |
| CCSc1nnc(NC(=O)c2ccc(C)cc2)s1 | 31.6% (active) |
| Cc1nc([N+](=O)[O-])cn1CC(=O)Nc1ccc2c(c1)OCO2 | -19.2% |
| O=C(Nc1ccc(N2CCOCC2)nc1)c1c(F)cccc1F | -10.2% |
| O=C(NCc1ccccc1)c1ccc(S(=O)(=O)Nc2cccc(C(F)(F)F)c2)cc1 | 47.4% (active) |
| CCSc1nnc(NC(=O)Cc2ccccc2OC)s1 | -5.68% |
| CC(C)OP(=O)(OC(C)C)C(Nc1ccccc1)c1cccc([N+](=O)[O-])c1 (configuration not stated) | -1.74% |
| O=C(NC(Nc1nc2ccc([N+](=O)[O-])cc2s1)(C(F)(F)F)C(F)(F)F)c1ccccc1 | 61.7% (active) |
| CCOc1cc(/C=N/NC(=O)OC)ccc1OCCSc1ccc(Cl)cc1 | 3.6% |
| COc1ccc(NS(=O)(=O)c2cc(NC(=O)CC(=O)c3ccc([N+](=O)[O-])cc3)ccc2C)cc1 | -11.2% |
| O=C(Nc1nncs1)c1ccccc1NS(=O)(=O)c1cccs1 | -3.36% |
| O=C(Cn1nnc(N2CCCCC2)n1)c1ccc(Cl)c(Cl)c1 | 19% |
| Cc1ccc(-c2c[n+](=O)c3c(n2[O-])CCC3)cc1 | -8.75% |
| Cc1ccc(NC(=O)O/N=C/c2cccc([N+](=O)[O-])c2)cc1 | -2.02% |
| COc1cc(NC(=S)NCc2ccc(S(N)(=O)=O)cc2)cc(OC)c1 | 4.03% |
| Cc1coc2c(O)cc3c(c12)OC1(N2CCCCC2)C(=O)NCCCC31 (configuration not stated) | 93% (active) |
| COc1ccccc1OCCNC(=O)c1cc([N+](=O)[O-])cc([N+](=O)[O-])c1 | -7.14% |
| O=C(N1CCCCC1)N1CCN(C(=O)N2CCCCC2)CC1 | -11.1% |
| CCCCC(=O)Nc1cc(C)c2c(=O)oc3ccccc3c2n1 | 1.67% |
| Cc1ccccc1Nc1c(-c2ccccc2)nc2ncccn12 | 22.6% |
| O=c1c2c3c(sc2n(CCN2CCCC2)c(=O)n1Cc1ccccc1)CCCCC3 | -17.9% |
| Cc1c(Cl)cccc1NC(=O)CSc1ccc(-c2cccnc2)nn1 | 2.4% |
| CC1CN(/C=C/C(=O)C(F)(F)F)CC(C)O1 (configuration not stated) | -5.05% |
| CCOC(=O)CSc1nccc(N(C)C)c1C#N | -3.41% |

From PubChem BioAssay AID1359 (The Scripps Research Institute Molecular Screening Center, 2008)
